Inconclusive results are not listed. The source made the active and inactive calls. Unless noted, calls follow the shape of the dose curve; as a rule, active = well fitted curve in the direction sought with a large enough effect in the repeat runs; inconclusive = weak or mixed curves; inactive = no such curve, though single readings can be large; an effect the other way counts as inactive or inconclusive.
Tests used:
[1] = qHTS assay to identify small molecule antagonists of the vitamin D receptor (VDR) signaling pathway - cell viability counter screen (AID 743225); also: nearly all actives have a fitted effect of over 50% in size
Method in brief: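 Cytotoxicity toward the VDR-bla HEK 293T line was scored by ATP-based CellTiter-Glo luminescence, read in the wells already used for the beta-lactamase readout after 16 h compound treatment under 3 nM 1-alpha,25-dihydroxyvitamin D3 stimulation.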

[2] = qHTS assay to identify small molecule agonists of the NFkB signaling pathway (AID 1159509; active = well fitted curve in the direction sought with a large enough effect in the signal ratio in the repeat runs, not every such curve was filed as active; the % refers to the signal ratio; also: series mostly up to about 61 µM)
Method in brief: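 NFkB-bla ME-180 cells with a beta-lactamase reporter under an NF-kB response element were plated overnight, treated with compounds in DMSO for 5 hr at 37 C, then loaded with FRET substrate for 1.5 hr at room temperature.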

[3] = qHTS assay to identify small molecule agonists of the NFkB signaling pathway - cell viability counter screen (AID 1159515; calls by dose curve; also: series mostly up to about 61 µM; nearly all actives have a fitted effect of over 55% in size)
Method in brief: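 NFkB-bla ME-180 cells, 2,000/well, were plated overnight at 37 C, 5% CO2, then exposed to compounds in DMSO for 5 hr. After the bla FRET read, CellTiter-Glo was added to the same wells; luminescence was read after 30 min at room temperature.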

[4] = qHTS assay to identify small molecule agonists of the endoplasmic reticulum stress response signaling pathway (AID 1159516; active = well fitted activation curve with a large enough effect in the signal ratio in the repeat runs, not every such curve was filed as active; the % refers to the signal ratio)
Method in brief: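 CellSensor ESRE-bla HeLa cells, carrying a beta-lactamase reporter driven by the ER stress response element, were plated overnight and exposed to compounds for 5 hr at 37 C. Reporter activity was read as FRET substrate fluorescence after 2 hr at room temperature.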

[5] = qHTS assay to identify small molecule agonists of the endoplasmic reticulum stress response signaling pathway - cell viability counter screen (AID 1159517; calls by dose curve; also: series mostly up to about 61 µM; nearly all actives have a fitted effect of over 50% in size)
Method in brief: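 Luminescence readout: CellTiter-Glo, 30 min RT, same wells as the ESRE-bla reporter read. HeLa ESRE-bla, 1,500 cells/well, o/n 37 C; cpd 5 hr 37 C/5% CO2.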

[6] = qHTS assay to identify small molecule antagonists of the retinoid-related orphan receptor gamma (ROR-gamma) signaling pathway - cell viability counter screen (AID 1159520); also: nearly all actives have a fitted effect of over 50% in size
Method in brief: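 Tet-on ROR gamma CHO cells (1,000/well) were plated 4 hr, given compounds in DMSO for 2 hr at 37 C, then induced with 1 uM final doxycycline for 16 hr. Viability was read as ATP by CellTiter-Glo luminescence after 30 min.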

[7] = target: Nuclear receptor ROR-gamma (Homo sapiens) (UniProt P51449); assay: qHTS assay to identify small molecule antagonists of the retinoid-related orphan receptor gamma (ROR-gamma) signaling pathway (AID 1159521;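 also: CHO cells with doxycycline inducible ROR-gamma driving an RORE luciferase reporter; top concentration of the series differs between compounds; nearly all actives have a fitted effect of over 50% in size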)
Method in brief: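 Readout: ONE-Glo luciferase luminescence, 30 min at room temperature. System: Tet-on RORγ CHO, RORE-LUC. Sequence: compound 2 h, doxycycline 1 uM final, 16 h at 37 C.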

[8] = qHTS assay to identify small molecule agonists of the AP-1 signaling pathway - cell viability counter screen (AID 1159525; calls by dose curve; also: nearly all actives have a fitted effect of over 55% in size)
Method in brief: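 ME-180 AP-1-bla, 2500 cells/well, Opti-MEM + 0.5% dialyzed FBS; overnight 37 °C; cpd 15-pt titration, 5 h 37 °C; CellTiter-Glo 30 min RT; luminescence read; normalised to TOAB and DMSO controls.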

[9] = qHTS assay to identify small molecule agonists of the AP-1 signaling pathway (AID 1159526; calls by dose curve)
[10] = qHTS assay to identify small molecule agonists of the RXR signaling pathway - cell viability counter screen (AID 1159529)
Method in brief: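 Tox21 10K compounds were tested for cytotoxicity against GeneBLAzer RXR-alpha HEK 293T cells grown in 2% charcoal-stripped FBS. Exposure lasted 16 hr at 37 C, 5% CO2; viability read by CellTiter-Glo luminescence.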

[11] = qHTS assay to identify small molecule antagonists of the retinoid acid receptor (RAR) signaling pathway - cell viability counter screen (AID 1159551); also: nearly all actives have a fitted effect of over 35% in size
Method in brief: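 C3RL4 cells were seeded overnight at 37 C, then treated with compounds plus 1 uM (final) retinol for 6 h at 37 C. Viability was read as ATP by CellTiter-Glo luminescence after 30 min at room temperature.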

[12] = qHTS assay to identify small molecule antagonists of the estrogen related receptor (ERR) signaling pathway from Tox21 library - cell viability counter screen (AID 1224834); also: nearly all actives have a fitted effect of over 30% in size
Method in brief: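 ERR reporter cells were plated 6 h before compound addition, then exposed to test compounds in DMSO for 17.5 h at 37 C. Viability was read as CellTiter-Fluor fluorescence after a 30-minute incubation at 37 C.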

[13] = target: Luciferin 4-monooxygenase (Photinus pyralis) (UniProt P08659); assay: qHTS assay to identify small molecule inhibitors of firefly luciferase (AID 1224835); also: series mostly up to about 120 µM; nearly all actives have a fitted effect of over 25% in size
Chain of Luciferin 4-monooxygenase (Photinus pyralis) (P08659 whole entry, looked up): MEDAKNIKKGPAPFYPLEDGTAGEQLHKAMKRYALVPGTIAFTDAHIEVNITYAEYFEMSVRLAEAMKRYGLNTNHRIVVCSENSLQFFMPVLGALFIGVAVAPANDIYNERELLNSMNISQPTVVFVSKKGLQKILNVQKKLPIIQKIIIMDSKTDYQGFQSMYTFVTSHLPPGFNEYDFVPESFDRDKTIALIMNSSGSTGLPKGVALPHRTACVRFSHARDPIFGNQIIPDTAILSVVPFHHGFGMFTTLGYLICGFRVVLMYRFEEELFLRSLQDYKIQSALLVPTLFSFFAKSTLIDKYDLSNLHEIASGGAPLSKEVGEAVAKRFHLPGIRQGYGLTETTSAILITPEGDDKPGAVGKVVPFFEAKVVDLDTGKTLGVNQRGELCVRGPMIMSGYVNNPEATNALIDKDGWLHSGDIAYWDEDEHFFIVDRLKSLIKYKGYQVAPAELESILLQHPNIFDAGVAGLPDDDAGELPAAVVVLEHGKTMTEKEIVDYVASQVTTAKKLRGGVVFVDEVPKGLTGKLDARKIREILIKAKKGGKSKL
Method in brief: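 Quantitative HTS format; KM concentrations of both substrates. Purified P. pyralis FLuc activity quantified from luminescence images.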

[14] = qHTS assay to identify small molecule agonists of the constitutive androstane receptor (CAR) signaling pathway - cell viability counter screen (AID 1224836); also: series mostly up to about 92 µM; nearly all actives have a fitted effect of over 45% in size
Method in brief: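 Fluorescence from CellTiter-Fluor indicates live cells after 23 h exposure. The human hepatoma line expresses hCAR and a CYP2B6-2.2kb reporter. Incubation medium contains 0.75 uM PK11195 (final).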

[15] = qHTS assay to identify small molecule antagonists of the constitutive androstane receptor (CAR) signaling pathway - cell viability counter screen (AID 1224837); also: series mostly up to about 92 µM; nearly all actives have a fitted effect of over 45% in size
Method in brief: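 HepG2 cells stably expressing hCAR and a CYP2B6-2.2kb reporter were plated and pre-incubated 4 hr at 37 C/5% CO2, then given compounds at 15 concentrations plus 50 nM CITCO (final). After 23 hr, viability was read by CellTiter-Fluor fluorescence.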

[16] = target: Retinoic acid receptor RXR-alpha (Homo sapiens) (UniProt P19793); assay: qHTS assay to identify small molecule agonists of the RXR signaling pathway (AID 1159527; calls by dose curve; also: nearly all actives have a fitted effect of over 35% in size)
Chain of Retinoic acid receptor RXR-alpha (Homo sapiens) (P19793 whole entry, looked up): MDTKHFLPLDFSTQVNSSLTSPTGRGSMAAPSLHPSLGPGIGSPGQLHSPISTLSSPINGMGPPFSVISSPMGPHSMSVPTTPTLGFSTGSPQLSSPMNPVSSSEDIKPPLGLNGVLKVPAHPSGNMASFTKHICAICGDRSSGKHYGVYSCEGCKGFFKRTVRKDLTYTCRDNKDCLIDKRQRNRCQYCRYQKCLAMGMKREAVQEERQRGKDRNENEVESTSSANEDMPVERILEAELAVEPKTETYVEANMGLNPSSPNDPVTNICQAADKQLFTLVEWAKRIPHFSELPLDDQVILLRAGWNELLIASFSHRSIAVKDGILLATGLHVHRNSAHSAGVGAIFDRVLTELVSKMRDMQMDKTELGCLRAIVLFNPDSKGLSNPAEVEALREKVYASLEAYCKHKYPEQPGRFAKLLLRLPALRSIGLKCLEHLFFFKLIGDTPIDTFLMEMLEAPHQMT
Method in brief: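 Reporter activation is measured as beta-lactamase activity via FRET substrate cleavage (emission 460/530 nm) in HEK 293T cells expressing an RXR-alpha-driven bla construct, following 16 hr compound exposure at 37 C.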

[17] = qHTS assay to identify small molecule antagonists of the retinoic acid receptor (RAR) signaling pathway (AID 1159552; also: nearly all actives have a fitted effect of over 50% in size)
Method in brief: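 Overnight-plated C3RL4 reporter cells get compound, then retinol to 1 uM final; plates sit 6 hr at 37 C, 5% CO2. A luciferase reagent is added and light output recorded after 30 min at room temperature.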

[18] = qHTS assay to identify small molecule agonists of the retinoic acid receptor (RAR) signaling pathway (AID 1159553)
Method in brief: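 C3RL4 cells carrying a RARE luciferase reporter were plated overnight at 37 C, then exposed to compounds in DMSO for 6 hr at 37 C and 5% CO2. Luminescence was read 30 min after luciferase reagent addition at room temperature.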

[19] = qHTS assay to identify small molecule agonists of the vitamin D receptor (VDR) signaling pathway - cell viability counter screen (AID 743224)
Method in brief: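 VDR-bla cells were preincubated 4 h at 37C/5% CO2, then exposed to compounds for 16 h. After the 2 h room-temperature bla FRET read, CellTiter-Glo was added to the same wells and luminescence read after 30 min.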

Measured: Potency

OCCOCCOCCO
inactive: [1] | [2] | [3] | [4] | [5] | [6] | [7] | [8] | [9] | [10] | [11] | [12] | [13] | [14] | [15]

CC1CCC(C(C)C)C(O)C1 (stereo not drawn)
inactive: [1] | [2] | [3] | [4] | [5] | [6] | [7] | [9] | [16] | [10] | [11] | [17] | [18] | [12] | [13] | [15]

OCC(CO)(CBr)CBr
inactive: [19] | [1] | [2] | [3] | [4] | [5] | [6] | [7] | [8] | [9] | [10] | [11] | [17] | [18] | [12] | [13] | [14] | [15]

CC1=CCC2CC1C2(C)C (stereo not drawn)
inactive: [19] | [1] | [2] | [3] | [4] | [5] | [6] | [7] | [8] | [9] | [16] | [10] | [11] | [17] | [18] | [12] | [13] | [14] | [15]

Nc1ccccc1[N+](=O)[O-]
inactive: [1] | [2] | [3] | [4] | [5] | [6] | [7] | [8] | [9] | [10] | [11] | [17] | [12] | [13] | [14] | [15]

COc1ccc(Nc2ccccc2)c(C)c1
inactive: [19] | [1] | [2] | [3] | [4] | [5] | [6] | [7] | [8] | [9] | [16] | [10] | [11] | [12] | [13] | [14] | [15]

CCCC(C)=O
inactive: [1] | [2] | [3] | [4] | [5] | [6] | [7] | [9] | [16] | [10] | [11] | [17] | [18] | [12] | [13] | [14] | [15]

CCCCCC/C(C=O)=C\c1ccccc1
inactive: [1] | [2] | [3] | [4] | [5] | [6] | [7] | [9] | [10] | [11] | [17] | [18] | [12] | [14] | [15]

From PubChem BioAssay (Tox21)
